Screening results deposited in PubChem by Buhrlage Lab, Dana-Farber Cancer Institute and Novartis Institutes for BioMedical Research (Cambridge, Mass).
USP28 block – inhibitors of human USP28 deubiquitinase; Q96RU2; purified USP28, Ub-rhodamine cleavage fluorescence, 30 min; inhibition, % at 25 µM; hit rate 3% among 47,000
USP17 inh – blocks human USP17 ubiquitin-rhodamine cleavage. A8MUK1. purified USP17, Ub-rhodamine cleavage fluorescence, 3 h. inhibition, % at 50 µM. hit rate 6.5% among 47,000. AID 1645855
OTUD3 inh – inhibitors of human OTUD3 deubiquitinase; Q5T2D3; purified OTUD3, Ub-rhodamine fluorescence, 2 h; inhibition, % at 25 µM; hit rate 0.7% among 47,000; AID 1645858
Target sequence (Q5T2D3 whole entry, looked up): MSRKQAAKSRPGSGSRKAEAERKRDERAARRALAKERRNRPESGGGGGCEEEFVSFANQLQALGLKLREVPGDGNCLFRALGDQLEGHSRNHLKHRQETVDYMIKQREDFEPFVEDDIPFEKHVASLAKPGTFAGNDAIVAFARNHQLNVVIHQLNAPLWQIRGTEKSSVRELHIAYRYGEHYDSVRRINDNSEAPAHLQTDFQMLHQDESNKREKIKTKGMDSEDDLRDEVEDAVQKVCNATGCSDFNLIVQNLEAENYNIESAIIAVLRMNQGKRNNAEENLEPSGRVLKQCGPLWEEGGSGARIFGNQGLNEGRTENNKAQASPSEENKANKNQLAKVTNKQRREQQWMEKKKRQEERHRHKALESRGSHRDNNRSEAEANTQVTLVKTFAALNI
USP30 block – human USP30 deubiquitinase inhibition; AID 1645860; purified USP30, Ub-rhodamine cleavage fluorescence; inhibition, % at 25 µM; Q70CQ3; hit rate 5.3% among 47,000
Of the large screens only hits and unclear results are named; the others gave an inactive call. A selection: hits, their analogues and other compounds. The true share with any hit is near 11%. Rule as the data show it: active = inhibition above about 30%; inactive = the rest.

c1cncc(-c2cnc3sc(NCC4CC4)nn23)c1	none
Fc1cccc(Cc2nc(-c3ccc4nncn4c3)no2)c1	none (no result: USP28 block, USP30 block)
Cc1ccc(CN2CC[C@@H]3[C@H]2C(=O)NC[C@H](CCC(=O)NCc2cccnc2)N3C)cc1	none
CC(C)(C)c1ccc(Cn2nnc3c(=O)[nH]c(C4CCN(S(=O)(=O)c5ccc(S(=O)(=O)NC6CC6)cc5)CC4)nc32)cc1	USP28 block 31.7, USP17 inh 64.0
O=C1Cc2cc(S(=O)(=O)Nc3ccccc3C(=O)Nc3ccc(F)cc3)ccc2N1	none
C[C@]12C(=O)N(Cc3ccco3)CC(=O)N1CC(c1ccc(Cl)cc1)c1c2[nH]c2ccccc12 (some centres undefined)	USP17 inh 31
CNC(=O)CN1CC2(CCN(c3ncccn3)CC2)COc2ccccc2S1(=O)=O	none
Cc1cc(NC(=O)CN2CCCN(S(=O)(=O)c3ccc(F)cc3)CC2)ccc1Br	USP17 inh 35.1, USP30 block 37.6
O=C(Cn1c(CN2CCOCC2)nc2ccccc21)N1CCCC1	none
Cc1ccc(C(=O)Nc2ncc3c(Cl)cccc3n2)cc1	USP17 inh 30.9, USP30 block 33.4
Cc1ccc(C(=O)Nc2ccc(S(=O)(=O)N3CCCC3)cc2)cc1Br	USP28 block 77.5, USP30 block 45.3
CCn1c(=O)n(CC(=O)c2ccc(Cl)cc2)c2c(C(N)=O)nc(-c3ccco3)nc21	USP17 inh 36
O=C(O)C1CCCN(C(=O)c2ccc(-c3ccccc3F)o2)C1 (centres undefined)	none
Cc1cccc(CC(=O)Nc2cccn3nc(C)nc23)c1	none
NC(=O)c1cccc(-c2cccc(C3CN(Cc4cccc5ncccc45)CCO3)n2)c1 (centres undefined)	none
O=C1[C@@H]2Cc3ccccc3CN2C(=O)N1c1cccc2ccccc12	USP30 block 33.1
O=C(Nc1ccc(Br)cc1F)c1ccc(S(=O)(=O)N2CCCC2)cc1	none
CC(C)c1nnc(-c2ccc(=O)n(CC(=O)Nc3ccccc3)c2)o1	none (no result: USP17 inh)
Cc1nc(-c2ccc3c(c2)CCN3C(=O)Cc2cccc(F)c2)no1	none
O=c1c2nnn(Cc3cccc(Cl)c3)c2ncn1Cc1nc(-c2ccc(F)cc2)no1	none
COc1ccc(Cl)cc1NC(=O)COC(=O)C(Cc1c[nH]c2ccccc12)NC(=O)c1ccccc1Cl (centres undefined)	USP30 block 31
O=C(COC(=O)c1ccc2ncsc2c1)c1ccc2c(c1)OCCO2	USP28 block 30.9
O=C(Nc1cccc(Cl)c1)Nc1ccccc1N1CCOCC1	none
O=C(Nc1ccccc1F)C1CN(C(=O)c2ccc3c(c2)OCO3)C1	none
CC(=O)N1CC2(COc3ccccc31)CN(S(=O)(=O)c1cccc(Cl)c1)CCO2 (centres undefined)	none
COc1cccc(CNS(=O)(=O)c2ccc3[nH]c(=O)[nH]c3c2)c1	none
O=C(NCCSc1ccc(Cl)cc1)c1cccc(F)c1	none
O=C(c1cc(Cl)cc(Cl)c1)N1CC(c2nc(-c3cccnc3)no2)C1	USP30 block 30
COc1cccc(CNC(=O)c2[nH]nc3c2CCc2ccccc2-3)c1	none
COc1ccc(CNS(=O)(=O)c2ccc3[nH]c(=O)ccc3c2)cc1	USP17 inh 46.9 (no result: USP28 block, USP30 block)
COC(=O)C1Cc2ccccc2CN1Cc1c(O)ccc2ccccc12 (centres undefined)	none
O=C(NC1CC1)c1ccc2onc(-c3coc(-c4ccccc4)n3)c2c1	USP30 block 37.5
O=C(CSC1=NC2(CCCCC2)Nc2ccccc21)Nc1ccc(F)cc1F	none
O=C(Nc1ccc2c(c1)OCCO2)NC1CCCCC1	USP28 block 31
Cc1ccc(C(=O)Nc2ncc3c(n2)CC(C)(C)CC3=O)cc1	USP30 block 37.3
COc1cc(C2CC(=O)Nc3nc(-c4ccccc4)[nH]c(=O)c32)cc(OC)c1O (centres undefined)	USP28 block 65.1, USP17 inh 82.3, OTUD3 inh 46.6, USP30 block 66.3
c1ccc(Cc2nnc(N3CCOCC3)c3ccccc23)cc1	USP28 block 34
COc1ccccc1-c1nc(-c2nnn(Cc3cccc(F)c3)c2C)no1	USP28 block 56
Cc1cc(C(=O)N2CCCCC2)c2c(=O)n(Cc3cccc(F)c3)c(=O)n(C)c2n1	none
O=C1CCSc2ccccc2N1Cc1ccccc1F	none
COc1ccccc1OCCCCn1c(C2CC(=O)N(c3ccccc3F)C2)nc2ccccc21 (centres undefined)	USP30 block 39
COc1ccccc1NC(=O)c1oc2ccccc2c1NC(=O)c1ccccc1Cl	none
COc1ccc(CN2CC[C@@H]3[C@H]2C(=O)NC[C@H](CCC(=O)NCc2cccnc2)N3C)cc1	USP28 block 34.2, USP30 block 37.8
COc1ccc(OC)c(CCNC(=O)c2ccc3c(=O)n4c(nc3c2)CCCC4)c1	none
Cc1ccc(CNC(=O)c2ccc(N3C(=O)[C@@H]4Cc5ccccc5CN4C3=O)cc2)cc1	USP17 inh 61.9, USP30 block 48.9
